Sm TGR block – qHTS Assay for the Inhibitors of Schistosoma Mansoni Peroxiredoxins; purified TGR, DTNB reduction, TNB absorbance 405 nm; 360,000 tested, 3% active; Potency, µM (series often up to 114 µM), for the others: at the top dose activity change, negative = inhibition, usual class: inhibitors; Schistosoma mansoni thioredoxin glutathione reductase (TGR), Q962Y6; further: nearly all actives have a fitted effect of over 60% in size
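Kinetic colorimetric format: TGR-catalysed, NADPH-driven DTNB reduction monitored via TNB absorbance. Enzyme dispensed at 20 nM; compound exposure 15 min at room temperature before reaction start.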
AmpC detergent – qHTS Inhibitors of AmpC Beta-Lactamase (assay with detergent) | P00811 | AmpC hydrolysis of nitrocefin, absorbance 480 nm, 0.01% Triton | Potency, µM (highest dose often 114 µM), for the others: at the highest dose activity change, negative = inhibition, most hits filed as inhibitors | 370,000 tested, 0.041% active | AID 485294, 2010;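 further: 0% = no-compound wells and -100% = no-enzyme wells; nearly all actives have a fitted effect of over 25% in size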
Target sequence (P00811 whole entry, looked up): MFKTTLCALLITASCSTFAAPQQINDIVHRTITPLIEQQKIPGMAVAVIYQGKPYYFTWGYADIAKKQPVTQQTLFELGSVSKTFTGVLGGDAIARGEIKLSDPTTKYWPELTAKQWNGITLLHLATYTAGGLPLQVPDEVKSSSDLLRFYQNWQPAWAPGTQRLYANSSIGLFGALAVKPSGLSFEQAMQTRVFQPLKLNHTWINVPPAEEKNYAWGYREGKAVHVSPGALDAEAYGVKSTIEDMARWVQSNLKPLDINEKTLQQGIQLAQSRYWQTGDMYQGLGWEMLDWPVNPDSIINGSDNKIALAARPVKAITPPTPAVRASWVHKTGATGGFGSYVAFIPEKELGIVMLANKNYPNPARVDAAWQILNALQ
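AmpC (5.3 nM in the dispensed reagent) in 20 mM phosphate pH 7.0 with 0.01% (detergent screen) or 0.0001% Triton X-100 was preincubated with compounds for 15 min at room temperature. Nitrocefin was then added from an 800 uM solution, and hydrolysis was followed at 480 nm.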
AmpC no deterg – qHTS Inhibitors of AmpC Beta-Lactamase (assay without detergent) | P00811 | AmpC nitrocefin hydrolysis, absorbance 480 nm, 0.0001% Triton | Potency, µM (highest dose often 57.1 µM), for the others: at the top dose activity change, negative = inhibition, most hits filed as inhibitors | 330,000 tested, 0.52% active | AID 485341, 2010;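 further: plate controls were no compound for no effect and no enzyme for full effect; nearly all actives have a fitted effect of over 20% in size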
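20 mM phosphate pH 7.0 + 0.01% (detergent screen) or 0.0001% Triton X-100; 5.3 nM AmpC reagent; cpd preinc 15 min RT; nitrocefin (800 uM stock) to start; A480 q20 s × 4 min; Activity was normalised to no-enzyme and no-compound control wells.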
The depositor's hits bear a star; ? = inconclusive; · = no result given; [ ] = dose if it differs, or a comment. Shown are actives, neighbours in structure and some others; about 3.3% of the full set was active somewhere. The call rests on the fitted dose curve; in most records, active means well fitted curve in the direction sought with a large enough effect; inconclusive means small, poorly fitted or top-dose-only effect, or another doubt; inactive means no such curve, though single readings can be large; an effect the other way counts as inactive or inconclusive. Unless noted, on the % scale 0 is the no-effect control and ±100 the full control effect; potency means the concentration at half of the fitted maximal effect.

SMILES | Sm TGR block | AmpC detergent | AmpC no deterg
CCn1c(SCC(=O)Nc2sc3c(c2C#N)CCCC3)nnc1-c1ccco1 | ? | -7% | 18%
Cc1csc(CN(C)C(=O)CC2C(=O)NCCN2Cc2ccc(-c3ccccc3)cc2)n1 (configuration not stated) | 11% | -2% | -12%
c1ccc2c(N3CCOCC3)c3c(nc2c1)CCC3 | 1% | ? | -13%
COC(=O)c1ccc(S(=O)(=O)NCc2ccc(OC)cc2)n1C | 7% | -8% | -8%
O=C1S/C(=C\C=C\c2ccco2)C(=O)N1c1ccc(O)cc1 | ? | -3% | 32µM*
CC(=O)Nc1ccc2c(c1)CCCC2 | -3% | -2% | -2%
CC(C(=O)NC1C(=O)N2C(C(=O)O)=C(CSc3nnnn3C)CSC12)n1cc(Cl)cn1 (configuration not stated) | ? | -2% | -21%
CCCC1C2CN(C(C)C)CC=C2C(C#N)=C(N)C1(C#N)C#N (configuration not stated) | 18µM* | ? | -21%
O=C(c1ccc(-n2cncn2)c([N+](=O)[O-])c1)N1CCN(S(=O)(=O)c2ccc(F)c(F)c2)CC1 | -3% | ? | 44%
CCCCN(C)C(=O)Cn1cnc2sc(C)c(S(=O)(=O)N3CCC(C)CC3)c2c1=O | -5% | 7% | ·
O=C(O)COc1cccc(/C=C2/SC(=S)N(Cc3ccccc3)C2=O)c1 | -4% | 0% | 3%
CC(C)=CC(=O)OCC(=O)Nc1ccc(F)cc1Cl | 14%[11.4 µM] | ? | -19%
COc1cccc(NS(=O)(=O)c2ccc3c(c2)NC(=O)CC(=O)N3)c1 | -3% | 4% | -15%
COc1cc(CN2CCN(Cc3ccc4cc(F)ccc4n3)CC2CCO)cc(OC)c1 (configuration not stated) | 40µM* | 3% | 133%
Oc1cc2c(cc1CN1CCc3ccccc3C1)OCO2 | 2.5µM* | 2% | -25%
O=C(Nc1ccon1)c1ccc(S(=O)(=O)N2CCOCC2)cc1 | 13% | 6% | -21%
Cc1cccc(N(CC(=O)N(C)Cc2ccccc2)S(=O)(=O)c2ccccc2)c1C | 9% | 10% | ·
O=C(NCc1ccccc1)C1CCCN(C(=O)c2ccc(F)cc2)C1 (configuration not stated) | 2% | 0% | 1%
Cc1ccc(/C=N/N(C)C2=NS(=O)(=O)c3ccccc32)o1 | -9% | -5% | -27%
CCCN1CCc2c(sc(NC(=O)CCS(=O)(=O)c3ccccc3)c2C(=O)OC)C1 | 22µM* | 1% | 55%
O=C(NCCCSc1ccccc1)c1cc(Br)ccc1O | 7% | 8% | -19%
CCc1nc2sc3ccccc3c(=O)c2c(=O)n1Cc1ccco1 | 35µM* | ? | -31%
CCOC(=O)N1CCN(C(=O)CS(=O)(=O)c2cn(Cc3ccc(Cl)cc3)c3ccccc23)CC1 | -16% | ? | ?
CCOc1ccccc1NC(=O)/C=C/C(N)=O | 4µM* | -4% | -16%
O=C(NCc1cccnc1)/C(=C/c1ccc(-c2cccc(C(F)(F)F)c2)o1)NC(=O)c1ccccc1 | 2% | 1% | 164%
SMILES | Sm TGR block | AmpC detergent | AmpC no deterg
Cc1cccc(N2CCN(C(=O)C(Cc3ccccc3)NC(N)=O)CC2)c1C (configuration not stated) | -10% | -3% | 96%
O=C(CSc1cn(CCNC(=O)c2cccs2)c2ccccc12)NC1CCCC1 | 2% | ? | 28µM*
O=C(Nc1ccc2c(c1)OCO2)C1CCCCC1 | 3% | 2% | -9%
COc1cccc(NC(=O)C(=O)NCCc2csc(-c3ccc(C(F)(F)F)cc3)n2)c1 | 17% | 9% | ·
Cc1cccc(C(=O)NC2CCN(C(=O)NCc3ccccc3)CC2)c1 | 11µM* | 4% | -7%
CN(C)c1ccc(/C=C/C(=O)c2ccccc2O)cc1 | -3% | 6% | -43%
Nc1ccc(S(=O)(=O)c2ccccc2)nc1 | 2% | -1% | -15%
COc1ccc2[nH]cc(CCn3ccc(O)c(C/C=C/c4ccccc4)c3=O)c2c1 | 0% | 0% | 16µM*
Cc1ccc(-c2csc(=S)n2CC(=O)OCC(=O)NC(C)C(C)C)cc1 (configuration not stated) | 0% | -14% | 70%
Oc1cc2c(cc1C(c1ccc(Cl)c(Cl)c1)N1CCCC1)OCO2 (configuration not stated) | 0.5µM* | 0% | -43%
Cc1noc(C)c1COc1ccc(C(=O)NNC(=O)c2ccccc2F)cc1 | 2% | 0% | -9%
O=C(NCCCn1ccnc1)C1CCCN(S(=O)(=O)c2ccc(F)cc2)C1 (configuration not stated) | 0% | 0% | -2%
O=c1c(O)c(-c2cc(O)c(O)c(O)c2)oc2cc(O)cc(O)c12 | 3.5µM* | ? | -42%
